# Test results: the supplement of paper PMC8975748
# Structures can show the parent of a compound that is named as a salt. ± gives the standard deviation of the averaged measurements.
# Key:
# [1] = system: Saccharomyces cerevisiae BY4741 SeMeCo community; test: mean cell size (pixel area) (pixels); higher = larger cells; settings: 10 µM; 24 h; SM minimal medium
# Outline: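 A Saccharomyces cerevisiae BY4741 community carrying four plasmids, each with a fluorescent marker and each complementing one auxotrophy, was exposed for 24 h to drug at a final 10 µM in SM medium in acoustically predosed 384-well plates. The overnight preculture (OD600 = 1.0) was diluted to OD600 = 0.3 before 70 µl was added per well. Cells were then fixed with paraformaldehyde, imaged by automated confocal microscopy and analysed in Harmony to derive mean cell pixel area per well, averaged over 3 replicates. Same SeMeCo high-content imaging drug screen: Selleck FDA-approved drugs at 10 µM, 24 h in SM medium, 384-well plates, 3 replicates.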
# [2] = system: Saccharomyces cerevisiae BY4741 SeMeCo community; test: z-score of prototroph abundance vs DMSO median; higher = larger share of this subpopulation than in DMSO controls; settings: 10 µM; 24 h; SM minimal medium; subpopulation (auxotrophy): Prototroph
# Outline: (§1)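 Cells of a Saccharomyces cerevisiae BY4741 community, carrying four plasmids that each restored one auxotrophy and encoded a distinct fluorescent protein, were pre-grown overnight to OD600 1.0 and diluted to 0.3. A 70 µl volume was added to 384-well plates acoustically predosed with library drugs (10 µM final) and grown 24 h in minimal SM medium. After paraformaldehyde fixation, automated confocal microscopy was used, with single-auxotroph fluorescent strains for thresholds and autofluorescence correction. The abundance of each subpopulation was scored as a z-score against the vehicle-well median.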
# [3] = system: Saccharomyces cerevisiae BY4741 SeMeCo community; test: z-score of subpopulation abundance vs DMSO median, subpopulation auxotrophic for M; higher = larger share of this subpopulation than in DMSO controls; settings: 10 µM; 24 h; SM minimal medium; subpopulation (auxotrophy): M
# Outline: as §1
# [4] = system: Saccharomyces cerevisiae BY4741 SeMeCo community; test: z-score of subpopulation abundance vs DMSO median, subpopulation auxotrophic for L; higher = larger share of this subpopulation than in DMSO controls; settings: 10 µM; 24 h; SM minimal medium; subpopulation (auxotrophy): L
# Outline: as §1
# [5] = system: Saccharomyces cerevisiae BY4741 SeMeCo community; test: z-score of subpopulation abundance vs DMSO median, subpopulation auxotrophic for U; higher = larger share of this subpopulation than in DMSO controls; settings: 10 µM; 24 h; SM minimal medium; subpopulation (auxotrophy): U
# Outline: as §1
# [6] = system: Saccharomyces cerevisiae BY4741 SeMeCo community; test: z-score of subpopulation abundance vs DMSO median, subpopulation auxotrophic for H; higher = larger share of this subpopulation than in DMSO controls; settings: 10 µM; 24 h; SM minimal medium; subpopulation (auxotrophy): H
# Outline: as §1
# [7] = system: Saccharomyces cerevisiae BY4741 SeMeCo community; test: z-score of subpopulation abundance vs DMSO median, subpopulation auxotrophic for LU; higher = larger share of this subpopulation than in DMSO controls; settings: 10 µM; 24 h; SM minimal medium; subpopulation (auxotrophy): LU
# Outline: as §1
# [8] = system: Saccharomyces cerevisiae BY4741 SeMeCo community; test: z-score of subpopulation abundance vs DMSO median, subpopulation auxotrophic for LM; higher = larger share of this subpopulation than in DMSO controls; settings: 10 µM; 24 h; SM minimal medium; subpopulation (auxotrophy): LM
# Outline: as §1
# [9] = system: Saccharomyces cerevisiae BY4741 SeMeCo community; test: z-score of subpopulation abundance vs DMSO median, subpopulation auxotrophic for HM; higher = larger share of this subpopulation than in DMSO controls; settings: 10 µM; 24 h; SM minimal medium; subpopulation (auxotrophy): HM
# Outline: as §1
# [10] = system: Saccharomyces cerevisiae BY4741 SeMeCo community; test: z-score of subpopulation abundance vs DMSO median, subpopulation auxotrophic for HU; higher = larger share of this subpopulation than in DMSO controls; settings: 10 µM; 24 h; SM minimal medium; subpopulation (auxotrophy): HU
# Outline: as §1
# [11] = system: Saccharomyces cerevisiae BY4741 SeMeCo community; test: z-score of subpopulation abundance vs DMSO median, subpopulation auxotrophic for UM; higher = larger share of this subpopulation than in DMSO controls; settings: 10 µM; 24 h; SM minimal medium; subpopulation (auxotrophy): UM
# Outline: as §1
# [12] = system: Saccharomyces cerevisiae BY4741 SeMeCo community; test: z-score of subpopulation abundance vs DMSO median, subpopulation auxotrophic for HL; higher = larger share of this subpopulation than in DMSO controls; settings: 10 µM; 24 h; SM minimal medium; subpopulation (auxotrophy): HL
# Outline: as §1
# [13] = system: Saccharomyces cerevisiae BY4741 SeMeCo community; test: z-score of subpopulation abundance vs DMSO median, subpopulation auxotrophic for HLU; higher = larger share of this subpopulation than in DMSO controls; settings: 10 µM; 24 h; SM minimal medium; subpopulation (auxotrophy): HLU
# Outline: as §1
# [14] = system: Saccharomyces cerevisiae BY4741 SeMeCo community; test: z-score of subpopulation abundance vs DMSO median, subpopulation auxotrophic for HUM; higher = larger share of this subpopulation than in DMSO controls; settings: 10 µM; 24 h; SM minimal medium; subpopulation (auxotrophy): HUM
# Outline: as §1
# [15] = system: Saccharomyces cerevisiae BY4741 SeMeCo community; test: z-score of subpopulation abundance vs DMSO median, subpopulation auxotrophic for LUM; higher = larger share of this subpopulation than in DMSO controls; settings: 10 µM; 24 h; SM minimal medium; subpopulation (auxotrophy): LUM
# Outline: as §1
# [16] = system: Saccharomyces cerevisiae BY4741 SeMeCo community; test: z-score of subpopulation abundance vs DMSO median, subpopulation auxotrophic for HLUM; higher = larger share of this subpopulation than in DMSO controls; settings: 10 µM; 24 h; SM minimal medium; subpopulation (auxotrophy): HLUM
# Outline: as §1
# [17] = system: Saccharomyces cerevisiae BY4741 SeMeCo community; test: z-score of subpopulation abundance vs DMSO median, subpopulation auxotrophic for HLM; higher = larger share of this subpopulation than in DMSO controls; settings: 10 µM; 24 h; SM minimal medium; subpopulation (auxotrophy): HLM
# Outline: as §1
Structure (SMILES),mean cell size [1],z-score of prototroph abundance [2],z-score of subpopulation abundance [3],z-score of subpopulation abundance [4],z-score of subpopulation abundance [5],z-score of subpopulation abundance [6],z-score of subpopulation abundance [7],z-score of subpopulation abundance [8],z-score of subpopulation abundance [9],z-score of subpopulation abundance [10],z-score of subpopulation abundance [11],z-score of subpopulation abundance [12],z-score of subpopulation abundance [13],z-score of subpopulation abundance [14],z-score of subpopulation abundance [15],z-score of subpopulation abundance [16],z-score of subpopulation abundance [17]
COc1cc2c(cc1OC)C(=O)C(CC1CCN(Cc3ccccc3)CC1)C2 (stereo unspecified) [Donepezil],12.14 ± 0.068,-0.18,1.61,0.86,-1.17,-0.21,0.06,0.51,0.52,-0.92,-0.49,0.47,-0.33,-0.13,0.47,0.22,
CCCN[C@H]1CCc2nc(N)sc2C1 [Pramipexole 2HCl Monohydrate],12.56 ± 0.054,0.72,0.15,-0.36,-0.54,-0.51,-0.67,-1.2,-0.39,-0.19,,-0.02,-0.47,-0.88,-0.47,-0.69,
N#Cc1ccc2[nH]cc(CCCCN3CCN(c4ccc5oc(C(N)=O)cc5c4)CC3)c2c1 [Vilazodone],12.2 ± 0.28,0.6,0.28,0.06,-0.66,0,-0.57,0.35,-0.16,-0.93,-0.2,-0.17,0.77,-0.53,0.72,0.53,
CN1CCOC(c2ccccc2)c2ccccc2C1 (stereo unspecified) [Nefopam HCl],,,0.02,-1.02,0.26,-0.62,0.08,-0.2,-0.51,0.21,0.37,-0.63,-0.39,,-0.26,-0.19,-0.41
N#Cc1ccc2[nH]cc(CCCCN3CCN(c4ccc5oc(C(N)=O)cc5c4)CC3)c2c1 [Vilazodone HCl],12.34 ± 0.018,-0.4,1.09,0.01,-0.4,1.09,-0.14,0.25,0.6,0.14,-0.14,0.87,-0.1,0.23,0.66,-0.28,
COc1c(N2C[C@@H]3CCCN[C@@H]3C2)c(F)cc2c(=O)c(C(=O)O)cn(C3CC3)c12 [Moxifloxacin HCl],,,0.89,2.07,-0.98,0.53,-0.22,2.74,0.67,-0.55,-0.68,1.26,-0.07,,0.77,1.08,0.72
Cc1cc(C)nc(O)n1.O=C(Nc1ccc([N+](=O)[O-])cc1)Nc1ccc([N+](=O)[O-])cc1 [Nicarbazin],12.4 ± 0.18,,-0.21,-0.96,0.5,-0.25,0.22,-1.07,-0.62,-0.22,-0.4,-1.2,-0.28,-0.86,-0.52,-0.56,
Cc1cccc(N(C)C(=S)Oc2ccc3ccccc3c2)c1 [Tolnaftate],12.3 ± 0.27,0.3,-0.22,-0.24,-0.32,-1.13,-0.35,-0.04,-0.59,-0.22,,-0.75,-0.38,-0.16,-0.11,-1.09,
N[C@@H](CCC(=O)O)C(=O)O [(S)-Glutamic acid],12.1 ± 0.22,0.18,-0.4,0.52,0.05,0.17,-0.36,0.15,-0.08,-0.75,,-0.27,-0.63,-0.56,-0.99,0.06,
C[C@H]1COc2c(N3CCN(C)CC3)c(F)cc3c(=O)c(C(=O)O)cn1c23 [Levofloxacin],12.4 ± 0.19,1.06,0,-0.45,-0.46,-0.42,-0.77,-0.53,-0.49,-0.62,-0.89,-0.59,-0.56,-0.88,-1.11,-0.96,
O=C(CCCN1CC=C(n2c(=O)[nH]c3ccccc32)CC1)c1ccc(F)cc1 [Droperidol],12.61 ± 0.072,-0.55,0.67,0.41,0.1,-0.5,1.58,0.69,0.2,,0.62,0.21,-0.09,-0.23,0.57,0.59,
CN1CCN(c2cc3c(cc2F)c(=O)c(C(=O)O)cn3-c2ccc(F)cc2)CC1 [Difloxacin hydrochloride],,0.85,0.06,-0.28,-0.57,-2.54,-0.13,-0.31,-0.76,,-0.52,-1.38,-0.55,,-0.26,0.23,-0.2
COC(=O)C1=C(C)NC(C)=C(C(=O)OCCN2CCN(C(c3ccccc3)c3ccccc3)CC2)C1c1cccc([N+](=O)[O-])c1 (stereo unspecified) [Manidipine 2HCl],12 ± 0.3,-1.31,2.89,0.47,-1.31,1.78,-0.77,2.4,2.87,0.05,-0.8,,0.54,1.21,0.89,0.77,
CO/N=C(/C(=O)N[C@@H]1C(=O)N2C(C(=O)OCOC(=O)C(C)(C)C)=C(C)CS[C@H]12)c1csc(N)n1 [Cefetamet pivoxil hydrochloride],12.46 ± 0.1,-1.5,0.7,0.83,0.3,1.26,0.94,0.52,1.3,0.78,0.64,1.33,1.65,0.8,1.09,,
